Drawing on PubChem BioAssay AID1259421 (Broad Institute, 2018), this text covers activity change, negative = inhibition for 78 compounds.

Several values for one entry are separate records, joined by “and”; a condition that tells them apart may be missing. Identical values can stand only once. About 610 (9.5%) of roughly 6,400 compounds were called active. No stated cut-off is given here; in the data, active means activity change below about -70%; inconclusive means no clear call, values can overlap the other calls; inactive means above that. The sample as a whole holds a higher share of actives than the screen did. Where a structure was tested more than once in an assay, its records may differ in their call.

The experiment in a line: Toxoplasma gondii ME49Luc growth in HeLa cells, luciferase, no IFN-y, primary screen (AID 1259421). The note with it: T. gondii ME49Luc in HeLa, 72 h, stronger effect = lower value, concentration not given here.
`C[C@@]1(O)[C@H](O)[C@@H](CO)O[C@H]1n1cnc2c(NC3CCCC3)nc(Cl)nc21`: the activity change, negative = inhibition was 14.8% (inactive). Then `CCCCC#Cc1nc(NC)c2ncn(C3OC(CO)C(O)C3O)c2n1` (stereo not drawn), with -3.28% (inactive); and `Cc1cc(O)c(C=O)c2c1C(=O)Oc1c(C)c(O)c3c(c1O2)C(O)OC3=O` (stereo not drawn), with -75.6% (active); and `CC(=O)Nc1ccccc1`, with 7.35% (inactive) and 14.6% (inactive). Then `NCC(=O)CCC(=O)OCc1ccccc1`, with 16.4% (inactive); and `COc1ccc2c(c1OC)C(=O)OC2[C@H]1c2c(cc3c(c2OC)OCO3)CCN1C` (stereo partly drawn), with 10.4% (inactive). Then `CO/N=C(\C(=O)N[C@@H]1C(=O)N2C(C(=O)O)=C(C[n+]3ccn4ncccc43)CS[C@H]12)c1nsc(N)n1`, with 12% (inactive); and `COc1ccc(-c2oc3cc(OC)c(OC)c(OC)c3c(=O)c2OC)cc1`, with -3.53% (inactive). `CCCCC(=O)OCC(=O)[C@]1(O)Cc2c(O)c3c(c(O)c2[C@@H](O[C@H]2C[C@H](NC(=O)C(F)(F)F)[C@H](O)[C@H](C)O2)C1)C(=O)c1c(OC)cccc1C3=O`: the activity change, negative = inhibition was -24.8% (inactive). With `c1ccc(C(NCCNC(c2ccccc2)c2ccccc2)c2ccccc2)cc1`, the activity change, negative = inhibition was -24.5% (inactive) and -4.76% (inactive). Take `C=CC(=O)Nc1ccc2ncnc(Nc3ccc(OCc4cccc(F)c4)c(Cl)c3)c2c1`: the activity change, negative = inhibition was -52.5% (inactive). As for `CCCCN(Cc1ccc(C(=O)NO)cc1)C(=O)Nc1ccccc1`, the activity change, negative = inhibition was -84.4% (active).

As for `C=CC(=O)NCc1ccccc1`, the activity change, negative = inhibition was 10.8% (inactive). The figure for `COc1cc(Br)c(Nc2nc(-c3c(C)nc4ncccn34)cs2)c(Br)c1` is 13.9% (inactive); for `O=C1N[C@@H]2[C@@H](O)[C@@H](O)[C@H](O)[C@@H](CO)N2C1=O` it is 11.7% (inactive). In the case of `CC(C)(C)OC(=O)N[C@H]1CCCCC/C=C\[C@@H]2C[C@@]2(C(=O)NS(=O)(=O)C2CC2)NC(=O)[C@@H]2C[C@@H](OC(=O)N3Cc4cccc(F)c4C3)CN2C1=O`, the activity change, negative = inhibition is 19.7% (inactive). Then `NC(N)=NCCC[C@H](N)C(=O)NCC(=O)N[C@@H](CC(=O)O)C(=O)N[C@@H](CO)C(=O)O`, with 12.1% (inactive); and `COc1cc(C)c2c(c1C=O)Oc1c(c(C)c(O)c3c1C(O)OC3=O)OC2=O` (stereo not drawn), with -5.42% (inactive); and `CC(=O)[C@H]1CCC2C3CCC4=CC(=O)CC[C@]4(C)C3[C@H](OC(=O)CCC(=O)O)C[C@@]21C` (stereo partly drawn), with -2.62% (inactive). The figure for `CC(C)(C)CC(=O)OCC(=O)[C@@]1(O)CCC2C3CCC4=CC(=O)C=C[C@]4(C)C3[C@@H](O)C[C@@]21C` (stereo partly drawn) is -8.37% (inactive). The figure for `Cc1cc(Cl)ccc1OCCCC(=O)NO` is -90% (active).

Consider `CC(C)(C)C1CCC(CC2C(=O)C(=O)c3ccccc3C2=O)CC1` (stereo not drawn), for which the activity change, negative = inhibition is -75.1% (active). The figure for `CN(C)CC(=O)Nc1ccc2[nH]c(=O)c3ccccc3c2c1` is -4.97% (inactive); for `CC(=O)Nc1cccc(-n2c(=O)n(C3CC3)c(=O)c3c(Nc4ccc(I)cc4F)n(C)c(=O)c(C)c32)c1` it is 19.3% (inactive); for `O=C1c2ccccc2CCC1CNCCc1ccc(O)cc1` (stereo not drawn) it is 9.23% (inactive). The figure for `CC1(C)C(=O)NC2=C1C(=O)C(=O)c1ccccc12` is -90% (active); for `CC(=O)c1ccc2c(c1)N(CCCN1CCN(CCO)CC1)c1ccccc1S2` it is 15.8% (inactive); for `C1=C/COCc2cc(ccc2OCCN2CCCC2)Nc2nccc(n2)-c2cccc(c2)COC/1` it is -80.3% (active). Turning to `CCOC(=O)[C@@]1(CCCCCCOc2ccc(Cl)cc2)CO1`, the activity change, negative = inhibition was 17.5% (inactive).

On to `CCOC(=O)[C@@H](N)Cc1ccc(-c2cc(O[C@H](c3ccc(Cl)cc3-n3ccc(C)n3)C(F)(F)F)nc(N)n2)cc1`, for which the activity change, negative = inhibition was -85% (active). The figure for `O=C(O)CN1CCN(CC(=O)O)CCN(CC(=O)O)CCN(CC(=O)O)CC1` is 0.0247% (inactive); for `CON(C)C(=O)N1N=C(c2cc(F)ccc2F)S[C@@]1(CCCN)c1ccccc1` it is -53.7% (inactive); for `O=c1[nH]c(=O)n([C@H]2CC(O)[C@@H](CO)O2)cc1/C=C/Br` (stereo partly drawn) it is 8.12% (inactive). Turning to `Cc1c(-c2ccc(O)cc2)n(Cc2ccc(OCCN3CCCCCC3)cc2)c2ccc(O)cc12`, the activity change, negative = inhibition was -80.5% (active). The figure for `Cc1oc(=O)oc1CN1CCN(c2cc3c(cc2F)c(=O)c(C(=O)O)c2n3C(C)S2)CC1` (stereo not drawn) is 19.8% (inactive). The figure for `CC(=O)OCC(=O)[C@@]1(O)CCC2C3CCC4=CC(=O)CC[C@]4(C)C3[C@@H](O)C[C@@]21C` (stereo partly drawn) is -6.4% (inactive) and -14.3% (inactive); for `CN(C)Cc1cccc(N=C(c2ccccc2)c2c(O)[nH]c3cc(C(N)=O)ccc23)c1` it is 9.28% (inactive) and -68.3% (inactive); for `COc1ccc2c(c1)OCC(Cc1ccc(OC)c(OC(C)=O)c1)C2=O` (stereo not drawn) it is -72% (active). The figure for `O=C1C(Cl)=C(NCCN2CCOCC2)C(=O)c2ncccc21` is -78.2% (active); for `NC(=O)/N=N/C(N)=O` it is 7.42% (inactive). With `COc1ccc([C@@H]2CC(=O)c3c(O)cc(O[C@@H]4O[C@H](CO[C@H]5O[C@@H](C)[C@H](O)[C@@H](O)[C@H]5O)[C@@H](O)[C@H](O)[C@H]4O)cc3O2)cc1O`, the activity change, negative = inhibition is 5.14% (inactive). The figure for `C/C=C/C/C=C/CCC(=O)[C@H]1O[C@H]1C(N)=O` is 20.9% (inactive); for `COc1ccc(NS(=O)(=O)c2ccc(N=Nc3ccc(O)c(C(=O)O)c3)cc2)nn1` it is 5.08% (inactive). The figure for `Cc1ccc([N+](=O)[O-])cc1S(=O)(=O)N(C)/N=C/c1cnc2ccc(Br)cn12` is -80.3% (active); for `O=C1NC(O)CCN1[C@@H]1O[C@H](CO)[C@@H](O)[C@H]1O` (stereo partly drawn) it is -5.72% (inactive). Then `CNC(=O)c1c(-c2ccc(F)cc2)oc2cc(N(CCO)S(C)(=O)=O)c(C3CC3)cc12`, with 4.4% (inactive). Take `Nc1nc(Cl)nc2c1ncn2C1OC(CO)C(O)C1F` (stereo not drawn): the activity change, negative = inhibition is -87.6% (active). The figure for `O=P(O)(O)OC(CO)CO` is 38% (inactive); for `COc1ccc(-c2cc3c(C)nc(N)nc3n(C3CCC(OCCO)CC3)c2=O)cn1` (stereo not drawn) it is -79.8% (active). The figure for `COC(=O)Nc1ccc(-c2nc(N3CCOCC3)c3cnn(C4CCN(C(=O)OC)CC4)c3n2)cc1` is 21.2% (inactive); for `CC[C@H](C)n1cc(C)c2c(C(=O)NCc3c(C)cc(C)[nH]c3=O)cc(-c3ccc(N4CCNCC4)nc3)cc21` it is 1.27% (inactive); for `C=CC(=O)Nc1cccc(OC)c1` it is 7.29% (inactive). The figure for `CCC[C@@H]1C[C@@H](C(=O)NC(C(C)Cl)[C@H]2O[C@H](SC)[C@H](O)[C@@H](O)[C@H]2O)N(C)C1` (stereo partly drawn) is -1.81% (inactive) and 9.35% (inactive); for `CSC1SCC2C(=O)N(C)C(C(C)C)C(=O)OCC(NC(=O)c3cnc4ccccc4n3)C(=O)NC(C)C(=O)N(C)C1C(=O)N(C)C(C(C)C)C(=O)OCC(NC(=O)c1cnc3ccccc3n1)C(=O)NC(C)C(=O)N2C` (stereo not drawn) it is -84.4% (active); for `CN(C)Cc1c(C(=O)NCCOc2ccc(C(=O)NO)cc2)oc2ccccc12` it is -78.9% (active). In the case of `FC(F)(F)c1cc(CO[C@H]2CCCN[C@H]2c2ccccc2)cc(C(F)(F)F)c1`, the activity change, negative = inhibition was -9.54% (inactive) and -89.9% (active). For the compound `COC(=O)C[C@H]1C(C)(C)[C@@H](OC(C)=O)[C@@H]2CC3=C4CC(=O)O[C@@H](c5ccoc5)[C@]4(C)CCC3[C@@]1(C)C2=O` (stereo partly drawn), the activity change, negative = inhibition is 13.2% (inactive). The figure for `N[C@@H]1[C@@H](O)[C@H](O)[C@@H](CO)O[C@H]1O` is 1.35% (inactive). As to `O=C(O)/C=C1\CCCc2ccccc2C1O` (stereo not drawn), the activity change, negative = inhibition was 14% (inactive) and 4.55% (inactive).

For `OC[C@H]1O[C@@H](n2cnc3c(NCc4ccco4)ncnc32)[C@H](O)[C@@H]1O`, the activity change, negative = inhibition was -71.9% (active). The figure for `CO[C@@H]1[C@H](N(C)C(=O)c2ccccc2)C[C@H]2O[C@]1(C)n1c3ccccc3c3c4c(c5c6ccccc6n2c5c31)C(=O)NC4` is -86.8% (active); for `CC[C@@]1(O)C(=O)OCc2c1cc1n(c2=O)Cc2cc3cc(O)ccc3nc2-1` it is -73.3% (active) and -92.8% (active). The figure for `COc1ccc(Cn2ccc3ccc(C(=O)NO)cc32)cc1` is 1.1% (inactive). Turning to `CCC[C@H](Nc1nc(-c2ccc(NC(=O)NCC)c(OC)c2)ncc1C)c1cccnc1`, the activity change, negative = inhibition was -75.6% (active). Turning to `Clc1ccc(-c2nc3sccn3c2/C=N/OCc2ccc(Cl)c(Cl)c2)cc1`, the activity change, negative = inhibition was 27.7% (inactive) and 3.2% (inactive). On to `C[C@H](CCC(=O)NCC(=O)O)[C@H]1CCC2C3C(C[C@H](O)[C@@]21C)[C@@]1(C)CC[C@@H](O)CC1C[C@H]3O` (stereo partly drawn), for which the activity change, negative = inhibition was 3.03% (inactive).

On to `CS(=O)(=O)c1ccc(Cn2c3c(c4cc(F)cc(F)c42)CCCC3CC(=O)O)cc1` (stereo not drawn), for which the activity change, negative = inhibition was 1.13% (inactive) and 1.18% (inactive).

In the case of `N#C/C(=C\c1ccc(O)c(O)c1)C(=O)OCCc1cccs1`, the activity change, negative = inhibition was 2.66% (inactive). Take `CC(=O)Nc1ccc(S(=O)(=O)Nc2onc(C)c2C)cc1`: the activity change, negative = inhibition is 6.51% (inactive). Then `COc1cc2c(cc1-c1c(C)noc1C)ncc1[nH]c(=O)n([C@H](C)c3ccccn3)c12`, with -91.9% (active); and `CC(=O)N(C)C1(c2ccccc2)CCN(CCC[C@]2(c3ccc(Cl)c(Cl)c3)CCCN(C(=O)c3ccccc3)C2)CC1`, with -7.4% (inactive); and `CCCCCCCCCCCCCCCC(=O)C1C(=O)OC(CO)C1=O` (stereo not drawn), with 6.7% (inactive).

As to `C[C@@H]1CN(CCCn2c3ccccc3c3ccccc32)C[C@H](C)N1`, the activity change, negative = inhibition was 18.2% (inactive). Regarding `OC[C@@H](O)C(O)[C@@H](O)CO` (stereo partly drawn), the activity change, negative = inhibition was 8.06% (inactive). Then `CC(=O)O[C@H]1C[C@@H](OC(C)=O)C(C)(C)C2C[C@@H](OC(C)=O)[C@]3(C)C(CC[C@@]4(C)[C@H](c5ccoc5)OC(=O)[C@H]5O[C@]543)[C@]21C` (stereo partly drawn), with 0.452% (inactive). The figure for `COC(F)(F)C(Cl)Cl` is 19.6% (inactive). For the compound `CCCCCCOc1nsnc1C1=CCCN(C)C1`, the activity change, negative = inhibition is -26.8% (inactive).

`O=C(Cc1ccccc1)Nc1nc2ccc(Cl)cc2c2nc(-c3ccco3)nn12`: the activity change, negative = inhibition is 2.82% (inactive) and 3.45% (inactive).
